Results filed as inconclusive are left out. Active and inactive are the calls of the source. Unless noted, calls follow the shape of the full dose curve.
Key:
[1] = Nuclear factor erythroid 2-related factor 2/antioxidant responsive element (Nrf2/ARE) small molecule agonists: qHTS cell viability counter screen in human keratinocytes (AID 1919968; active = well fitted curve in the direction sought with a large enough effect in the repeat runs; an effect the other way counts as inactive or inconclusive; also: nearly all actives have a fitted effect of over 55% in size)
Summary of the method: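 Cells of the KeratinoSens line were plated at 1,500 per well and left for 5 h before compound transfer from DMSO stocks. After a 23 h incubation (37 C, 5% CO2), CellTiter-Fluor was added. Signal was taken as fluorescence intensity 1 h later.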

[2] = Nuclear factor erythroid 2-related factor 2/antioxidant responsive element (Nrf2/ARE) small molecule agonists: luciferase reporter gene qHTS assay in human keratinocytes (AID 1919969); also: nearly all actives have a fitted effect of over 35% in size
[3] = target: Gonadotropin-releasing hormone receptor (Homo sapiens) (UniProt P30968); assay: Human gonadotropin-releasing hormone receptor (GnRHR) small molecule agonists, calcium flux assay in GnRHR-HEK293 cells (AID 1920063); also: nearly all actives have a fitted effect of over 35% in size
Sequence of Gonadotropin-releasing hormone receptor (Homo sapiens) (P30968 whole entry, looked up): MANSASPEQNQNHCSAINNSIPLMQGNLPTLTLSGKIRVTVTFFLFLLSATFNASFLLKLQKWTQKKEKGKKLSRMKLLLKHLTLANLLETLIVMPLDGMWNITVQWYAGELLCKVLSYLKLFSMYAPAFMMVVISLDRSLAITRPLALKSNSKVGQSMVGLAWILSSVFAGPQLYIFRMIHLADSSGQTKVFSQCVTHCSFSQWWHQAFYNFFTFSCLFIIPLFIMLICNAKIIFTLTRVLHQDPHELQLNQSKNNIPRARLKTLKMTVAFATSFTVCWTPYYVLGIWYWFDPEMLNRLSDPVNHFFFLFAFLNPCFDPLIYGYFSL
Summary of the method: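 Compounds dissolved in DMSO are pin-transferred onto dye-loaded GnRHR-HEK293 cells, which were seeded 18 h before at 37 C/5% CO2. Calcium signal is read as fluorescence intensity at 1 s intervals for 3 min.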

[4] = target: KiSS-1 receptor (Homo sapiens) (UniProt Q969F8); assay: Human kisspeptin (KISS1R) small molecule agonists, calcium flux assay in KISS1R-HEK293 cells (AID 1920064; active = well fitted curve in the direction sought with a large enough effect in the repeat runs; an effect the other way counts as inactive or inconclusive)
Sequence of KiSS-1 receptor (Homo sapiens) (Q969F8 whole entry, looked up): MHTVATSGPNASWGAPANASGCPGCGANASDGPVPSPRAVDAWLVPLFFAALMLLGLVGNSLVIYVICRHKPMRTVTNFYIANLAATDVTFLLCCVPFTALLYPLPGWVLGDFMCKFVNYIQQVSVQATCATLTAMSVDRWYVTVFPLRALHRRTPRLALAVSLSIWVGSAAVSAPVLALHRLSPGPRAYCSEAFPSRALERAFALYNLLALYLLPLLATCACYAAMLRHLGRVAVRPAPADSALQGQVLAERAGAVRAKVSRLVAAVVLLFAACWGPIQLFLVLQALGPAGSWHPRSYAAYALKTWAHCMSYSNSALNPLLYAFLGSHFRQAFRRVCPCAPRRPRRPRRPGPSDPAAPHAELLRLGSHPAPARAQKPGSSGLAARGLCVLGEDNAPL
Summary of the method: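 Cell line: HEK293, stable human KISS1R. Dye loading 1 h at 37 C after 18 h culture. Read: kinetic fluorescence, 480/540 nm, 3 min at 1 s intervals.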

[5] = G protein-coupled receptor (GPCR) small molecule agonists, calcium flux assay: HEK293 wild type cell line counter screen (AID 1920065)
Summary of the method: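 Tox21 10K compounds, 15 concentrations each in triplicate, pin-transferred in DMSO onto dye-loaded cells; kinetic read at 480/540 nm for 3 min, 1 s intervals.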

[6] = p53 small molecule agonists, cell-based qHTS assay with human liver microsomes (AID 1963577);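 also: p53 response element beta-lactamase reporter cells with liver microsomes plus NADPH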
Summary of the method: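 In this qHTS, p53 response-element beta-lactamase cells receive test compound together with a microsome/NADPH activating system (0.5 mg/mL final each) and are incubated 16 h at 37 C before LiveBLAzer fluorescence detection.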

[7] = p53 small molecule agonists, cell-based qHTS assay with rat liver microsomes (AID 1963578)
Summary of the method: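 Agonist mode in p53RE-bla reporter cells, with compounds co-incubated 16 h at 37 C alongside 0.5 mg/mL rat liver microsomes and 0.5 mg/mL NADPH (final), followed by a 2 h LiveBLAzer detection step.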

[8] = p53 small molecule agonists, cell-based qHTS assay with human liver microsomes: qHTS cell viability counter screen (AID 1963579); also: nearly all actives have a fitted effect of over 45% in size
Summary of the method: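 Metabolically activated exposure: compounds, human liver microsomes and NADPH (0.5 mg/mL final apiece) were added to p53RE-bla cells seeded 5 h earlier, left 16 h at 37 C, and then assessed for viability by CellTiter-Glo luminescence.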

[9] = p53 small molecule agonists, cell-based qHTS assay with rat liver microsomes: qHTS cell viability counter screen (AID 1963580); also: nearly all actives have a fitted effect of over 45% in size
Summary of the method: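 Counter screen for cytotoxicity under metabolic activation: rat liver microsomes and NADPH, 0.5 mg/mL final each, added with compounds to p53RE-bla HCT-116 cells; 16 h at 37 C, then ATP luminescence read.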

[10] = p53 small molecule agonists, cell-based qHTS assay: qHTS cell viability counter screen (AID 1963581); also: nearly all actives have a fitted effect of over 45% in size
Summary of the method: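 ATP content measured by luminescence in HCT-116 p53RE-bla cells treated 16 h at 37 C, same wells as the reporter screen.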

[11] = p53 small molecule agonists, cell-based qHTS assay (AID 1963582; active = well fitted activation curve with a large enough effect in the signal ratio in the repeat runs, not every such curve was filed as active; the % refers to the signal ratio)
Summary of the method: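 16 h compound exposure (37 C) of p53 response element–bla cells, preceded by 5 h recovery at 37 C/5% CO2; read-out via LiveBLAzer B/G FRET substrate, 2 h RT, fluorescence intensity.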

[12] = target: 5-hydroxytryptamine receptor 2A (Homo sapiens) (UniProt P28223); assay: 5-hydroxytryptamine receptor 2A (HTR2A) small molecule antagonists, cell-based qHTS assay (AID 1963586); also: nearly all actives have a fitted effect of over 45% in size
Sequence of 5-hydroxytryptamine receptor 2A (Homo sapiens) (P28223 whole entry, looked up): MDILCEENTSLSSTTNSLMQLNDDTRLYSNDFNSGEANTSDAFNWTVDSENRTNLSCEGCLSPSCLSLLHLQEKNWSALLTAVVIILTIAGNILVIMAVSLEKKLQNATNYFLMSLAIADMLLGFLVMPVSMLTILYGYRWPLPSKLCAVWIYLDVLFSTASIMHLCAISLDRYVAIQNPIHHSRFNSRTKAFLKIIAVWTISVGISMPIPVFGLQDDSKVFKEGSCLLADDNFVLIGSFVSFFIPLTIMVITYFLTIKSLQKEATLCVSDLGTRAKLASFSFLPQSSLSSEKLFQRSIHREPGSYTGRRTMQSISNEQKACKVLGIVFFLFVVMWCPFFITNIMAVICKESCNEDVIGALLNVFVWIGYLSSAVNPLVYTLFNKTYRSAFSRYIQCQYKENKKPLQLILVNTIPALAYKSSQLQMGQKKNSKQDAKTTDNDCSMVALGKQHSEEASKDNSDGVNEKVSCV
Summary of the method: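 CHO cells stably expressing human HTR2A were plated for 18 h at 37 C, then loaded with calcium dye for 1 h. Compounds were preincubated 5 min at room temperature before DOI (4 nM solution) was added. Kinetic fluorescence was read for 3 min.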

[13] = target: 5-hydroxytryptamine receptor 2A (Homo sapiens) (UniProt P28223); assay: 5-hydroxytryptamine receptor 2A (HTR2A) small molecule agonists, cell-based qHTS assay (AID 1963587); also: nearly all actives have a fitted effect of over 30% in size
Summary of the method: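 HTR2A-CHO cells, plated 18 h at 37 C/5% CO2, dye-loaded 1 h at 37 C; compounds in DMSO added by pin tool (agonist mode). Intracellular calcium flux read as kinetic fluorescence on FDSS over 2 min at 1 s intervals.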

[14] = target: Muscarinic acetylcholine receptor M1 (Homo sapiens) (UniProt P11229); assay: Cholinergic receptor muscarinic 1 (CHRM1) small molecule agonists, cell-based qHTS assay (AID 1963589); also: nearly all actives have a fitted effect of over 35% in size
Sequence of Muscarinic acetylcholine receptor M1 (Homo sapiens) (P11229 whole entry, looked up): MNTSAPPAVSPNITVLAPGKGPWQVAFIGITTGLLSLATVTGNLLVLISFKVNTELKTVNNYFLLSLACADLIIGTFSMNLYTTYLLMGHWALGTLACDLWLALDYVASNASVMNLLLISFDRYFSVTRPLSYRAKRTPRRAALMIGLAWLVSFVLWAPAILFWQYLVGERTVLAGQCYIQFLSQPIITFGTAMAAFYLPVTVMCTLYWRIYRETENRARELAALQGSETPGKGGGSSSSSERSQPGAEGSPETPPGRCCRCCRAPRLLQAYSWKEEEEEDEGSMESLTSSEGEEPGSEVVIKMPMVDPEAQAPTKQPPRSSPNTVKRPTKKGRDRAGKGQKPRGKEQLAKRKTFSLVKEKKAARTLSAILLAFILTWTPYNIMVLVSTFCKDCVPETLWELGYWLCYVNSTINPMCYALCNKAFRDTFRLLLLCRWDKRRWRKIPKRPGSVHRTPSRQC
Summary of the method: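 Homogeneous fluorescence calcium flux, agonist mode. Human M1-expressing CHO cells; compound dosed at 15 concentrations, three independent runs; signal sampled every 1 sec.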

[15] = cAMP Responsive Elements (CRE) small molecule agonists, cell-based qHTS assay (AID 1963590)
Summary of the method: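 HEK 293T cells stably bearing CRE-bla were plated at 2,000 cells per well and rested 18 h. Compounds, positive controls or DMSO were added for 3 h at 37 C. LiveBLAzer B/G substrate was then loaded for 2 h at room temperature.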

[16] = cAMP Responsive Elements (CRE) small molecule antagonists, cell-based qHTS assay (AID 1963591; active = well fitted inhibition curve with a large enough effect in the signal ratio in the repeat runs, not every such curve was filed as active; the % refers to the signal ratio)
Summary of the method: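 First, CRE-bla HEK293T cells settled 18 h at 37 C. Next, compound and 0.25 uM final NKH477 were applied for 3 h. Last, LiveBLAzer B/G substrate was loaded for 2 h at room temperature.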

[17] = target: D(2) dopamine receptor (Homo sapiens) (UniProt P14416); assay: Dopamine D2 receptor (DRD2) small molecule agonists, cell-based qHTS assay (AID 1963594); also: nearly all actives have a fitted effect of over 35% in size
Sequence of D(2) dopamine receptor (Homo sapiens) (P14416 whole entry, looked up): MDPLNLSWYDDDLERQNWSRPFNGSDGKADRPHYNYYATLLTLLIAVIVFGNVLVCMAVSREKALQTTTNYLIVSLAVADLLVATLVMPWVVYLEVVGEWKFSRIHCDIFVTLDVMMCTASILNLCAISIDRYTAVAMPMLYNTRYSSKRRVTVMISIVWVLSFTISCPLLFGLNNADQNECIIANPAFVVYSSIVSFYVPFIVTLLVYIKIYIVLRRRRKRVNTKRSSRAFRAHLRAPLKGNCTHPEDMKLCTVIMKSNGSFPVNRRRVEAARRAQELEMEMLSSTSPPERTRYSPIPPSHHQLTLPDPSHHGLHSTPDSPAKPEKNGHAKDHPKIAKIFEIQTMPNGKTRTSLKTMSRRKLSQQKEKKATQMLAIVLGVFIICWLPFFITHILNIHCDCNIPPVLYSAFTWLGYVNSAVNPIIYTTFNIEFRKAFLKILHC
Summary of the method: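 HEK293 cells stably expressing DRD2 were cultured 24 h at 37 C, then given Ro20-1724 (0.1 mM final) and compounds for 10 min at room temperature. NKH477 (200nM) was then added for 30 min. cAMP was read by HTRF.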

[18] = target: D(2) dopamine receptor (Homo sapiens) (UniProt P14416); assay: Dopamine D2 receptor (DRD2) small molecule antagonists, cell-based qHTS assay (AID 1963595; active = well fitted inhibition curve with a large enough effect in the signal ratio in the repeat runs, with a control signal flat; the % refers to the signal ratio)
Summary of the method: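 HEK293 cells stably expressing DRD2 were preincubated with 0.1 mM Ro20-1724, then with compound for 10 min at room temperature. Cells were stimulated with 200 nM NKH477 plus 12 nM quinpirole for 30 min, and cAMP was read by HTRF.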

[19] = target: Beta-2 adrenergic receptor (Homo sapiens) (UniProt P07550); assay: Adrenergic beta2 receptor (ADRB2) small molecule antagonists, cell-based qHTS assay (AID 1963592); also: series mostly up to about 92 µM; nearly all actives have a fitted effect of over 50% in size
Sequence of Beta-2 adrenergic receptor (Homo sapiens) (P07550 whole entry, looked up): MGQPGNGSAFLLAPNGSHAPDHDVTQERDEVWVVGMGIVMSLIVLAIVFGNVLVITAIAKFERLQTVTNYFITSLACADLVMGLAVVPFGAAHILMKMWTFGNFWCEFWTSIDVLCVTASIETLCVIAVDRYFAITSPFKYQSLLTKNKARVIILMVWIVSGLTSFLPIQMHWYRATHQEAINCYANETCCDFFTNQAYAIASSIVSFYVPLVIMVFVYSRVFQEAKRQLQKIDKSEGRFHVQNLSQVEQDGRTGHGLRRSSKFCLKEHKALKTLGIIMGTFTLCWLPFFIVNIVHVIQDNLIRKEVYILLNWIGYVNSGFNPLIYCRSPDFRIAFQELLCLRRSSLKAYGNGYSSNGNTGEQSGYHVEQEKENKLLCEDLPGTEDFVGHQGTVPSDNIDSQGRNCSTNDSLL
Summary of the method: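 Assay format: CHO-ADRB2 cells, 18-20hr seeding at 37C/5% CO2, then compound plus 1nM isoproterenol agonist mix for 0.5hr RT. Homogeneous time-resolved fluorescence cAMP detection after 1hr, expressed as 665/615 nm ratio.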
% is scaled to controls: 0 for no effect and ±100 for the full control effect.

O=C(O)CCSCCC(=O)O
inactive: Potency [1] | Potency [2] | Potency [3] | outcome [4] | outcome [5] | Potency [6] | Potency [7] | Potency [8] | Potency [9] | Potency [10] | Potency [11] | Potency [12] | Potency [13] | Potency [14] | Potency [15] | Potency [16] | Potency [17] | Potency [18]

O=C(CCCl)NCCc1ccccc1
inactive: Potency [1] | Potency [2] | Potency [3] | outcome [4] | outcome [5] | Potency [6] | Potency [7] | Potency [8] | Potency [9] | Potency [10] | Potency [11] | Potency [12] | Potency [13] | Potency [14] | Potency [15] | Potency [16] | Potency [19] | Potency [17] | Potency [18]

CC(C)(C)C(=O)C(=O)O
inactive: Potency [1] | Potency [2] | Potency [3] | outcome [4] | outcome [5] | Potency [6] | Potency [7] | Potency [8] | Potency [9] | Potency [10] | Potency [11] | Potency [12] | Potency [13] | Potency [14] | Potency [15] | Potency [16] | Potency [19] | Potency [17] | Potency [18]

Cc1scc2c1N(C(=O)CN1CCN(C)CC1)c1ccccc1NC2=O
inactive: Potency [1] | Potency [2] | Potency [3] | outcome [4] | outcome [5] | Potency [6] | Potency [7] | Potency [8] | Potency [9] | Potency [10] | Potency [11] | Potency [12] | Potency [13] | Potency [14] | Potency [15] | Potency [16] | Potency [19] | Potency [17] | Potency [18]

Cn1cccc1
inactive: Potency [1] | Potency [2] | Potency [3] | outcome [4] | outcome [5] | Potency [6] | Potency [7] | Potency [8] | Potency [9] | Potency [10] | Potency [11] | Potency [12] | Potency [13] | Potency [14] | Potency [15] | Potency [16] | Potency [17]

BrCCCCCBr
inactive: Potency [1] | Potency [2] | Potency [3] | outcome [4] | outcome [5] | Potency [6] | Potency [7] | Potency [8] | Potency [9] | Potency [10] | Potency [11] | Potency [12] | Potency [13] | Potency [14] | Potency [15] | Potency [16] | Potency [17] | Potency [18]

CN1CCN(c2c(F)cc3c(=O)c(C(=O)O)cn4c3c2OCN4C)CC1
inactive: activity change, negative = cytotoxicity [1] 9.2% [at 19 µM] | activity, positive = activation [2] -3.8% [at 19 µM] | activity change [3] 0.0141% [at 11.8 µM, active compounds read high] | activation [4] -1.38% [at 15.8 µM] | activation [5] -0.0119% [at 11.8 µM] | activation [6] 0.808% [at 13.5 µM] | activation [7] -0.432% [at 13.6 µM] | activity change, negative = cytotoxicity [8] -4.82% [at 13.5 µM] | activity change, negative = cytotoxicity [9] -2.46% [at 13.5 µM] | activity change, negative = cytotoxicity [10] 0.627% [at 13.5 µM] | activation [11] -0.645% [at 13.5 µM] | activity, negative = inhibition [12] -5.02% [at 12.7 µM] | activation [13] -1.68% [at 15.9 µM] | activation [14] -0.139% [at 15.8 µM] | activity change, negative = inhibition [16] -9.33% [at 18.9 µM] | activity change, negative = inhibition [19] 2.14% [at 19 µM] | activation [17] 11.6% [at 19 µM] | activity change, negative = inhibition [18] 2.83% [at 18.9 µM]

— PubChem BioAssay (Tox21)
